Drawing on PubChem BioAssay (Tox21), this text covers Potency and activity change, negative = cytotoxicity for 40 compounds.

The structures appear in SMILES notation. Records with an inconclusive call do not appear. Where a call stands in place of a potency, no number is given. Values without a mark were called inactive. Active and inactive are the calls of the source. The call rests on the fitted dose curve; in most records, active means well fitted cell-killing curve with a large enough effect in the repeat runs; inconclusive means weak or mixed curves, or effect the other way; inactive means flat fitted curve, though single readings scatter.
Potency means the concentration at half of the fitted maximal effect.

This test in a line: cAMP Responsive Elements (CRE) small molecule agonists, cell-based qHTS assay: qHTS cell viability counter screen (AID 2060914). Further: nearly all actives have a fitted effect of over 50% in size. As to conditions: CRE-bla HEK293T viability, CellTiter-Glo luminescence, 5 h; series mostly up to 92.4 µM. The method, boiled down: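 Cytotoxicity counter screen multiplexed with the CRE-bla reporter assay in HEK 293T cells: 3 h compound exposure at 37 °C, followed by CellTiter-Glo luminescence measured in the same wells.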
Consider `Oc1cccc2[nH]ccc12`, for which the Potency result is “inactive”.
As to `O=C1O[C@H](CO)[C@@H](O)[C@H](O)[C@H]1O`, the Potency result is “inactive”.
Take `O=[N+]([O-])c1cccc(S(=O)(=O)O)c1`: the Potency entry is “inactive”.
With `O=S(=O)(O)c1ccccc1`, the Potency entry is “inactive”.
With `O=C(OCc1ccccc1)c1ccccc1`, the Potency result is “inactive”.
The same measure, in the same setting: with `CC1(C)C(=O)N(CO)C(=O)N1CO` the entry was “inactive”.
Consider `CCCCOCCCC`, for which the Potency entry is “inactive”.
As for `CCCCCCCCCCCCOCCO`, the Potency result is “inactive”.
Still for that read-out and setting: next, `CC(=O)/C=C/C=C1/C2CCC(C2)C1(C)C` (stereo not given): “inactive”; `c1ccc(CCNc2nc(-c3ccccc3)cs2)cc1`: “inactive”.
Consider `CO[Si](CCCNCCNCCN)(OC)OC`, for which the Potency result is “inactive”.
As for `CCN(Cc1cccc(S(=O)(=O)O)c1)c1ccc(C(=C2C=CC(=[N+](CC)Cc3cccc(S(=O)(=O)O)c3)C=C2)c2ccccc2S(=O)(=O)[O-])cc1`, the Potency was 38.7 µM (active).
In the case of `ClC1=C(Cl)C(Cl)(Cl)C(Cl)=C1Cl`, the Potency result is “inactive”.
For the compound `Nc1cc(-c2ccncc2)c[nH]c1=O`, the Potency result was “inactive”.
In the case of `CCCCCCOC(=O)C(C)C`, the Potency result was “inactive”.
Still for that read-out and setting: with `CNS(=O)(=O)Cc1ccc2[nH]cc(CCN(C)C)c2c1` the entry was “inactive”.
Turning to `CCNC(=O)C(C)OC(=O)Nc1ccccc1` (stereo not given), the Potency entry is “inactive”.
On the same count and under the same terms, next, `COC(=O)[C@]1(C)CCC[C@@]2(C)[C@H]1CC=C1C=C(C(C)C)CC[C@@H]12`: “inactive”.
With `Cc1ccncc1`, the Potency result is “inactive”.
Turning to `COCC(C)N` (stereo not given), the Potency result was “inactive”.
In the case of `O=Cc1ccccc1C=O`, the Potency entry was “inactive”.
On to `C=CC(=C)CC/C=C(\C)CCC=C(C)C`, for which the activity change, negative = cytotoxicity was -3.29% [at 18.9 µM].
Take `CCNC(=O)C1CC(C)CCC1C(C)C` (stereo not given): the Potency entry is “inactive”.
In the case of `O=S(=O)(Cl)c1c(Cl)cccc1Cl`, the Potency entry is “inactive”.
For the compound `Cc1ccc(C(C)c2ccc(C)c(C)c2)cc1C`, the Potency entry is “inactive”.
For the compound `O=C(CN1CCN(Cc2ccc3c(c2)OCO3)CC1)N1c2ccccc2Sc2ccccc21`, the Potency entry was “inactive”.
Consider `COC(=O)CCC(=O)OC`, for which the Potency result was “inactive”.
For `O=c1[nH]cnc2c1ncn2[C@@H]1O[C@H](CO)[C@@H](O)[C@H]1O`, the Potency result was “inactive”.
Same read-out and setting: next, `CN(C)C(=O)Oc1cccc([N+](C)(C)C)c1`: “inactive”; `NC(=O)c1ccc([N+](=O)[O-])cc1Cl`: “inactive”; `O=C(O)c1c(O)c(-c2ccccc2)nc2ccccc12`: “inactive”.
Same read-out and setting: next, `CN(C)CCN1CCN(c2cccc(Cl)c2)C1=O`: “inactive”.
With `Nc1ccccc1S(=O)(=O)c1ccccc1`, the Potency result was “inactive”.
In the case of `COC1CCC=CO1` (stereo not given), the Potency result was “inactive”.
As for `COc1c2occc2c(OC)c2c(=O)cc(C)oc12`, the Potency result is “inactive”.
In the case of `c1ccc(C(O[C@@H]2CCCN(CCc3ccc4c(c3)OCO4)C2)c2ccccc2)cc1`, the Potency result was “inactive”.
On the same count and under the same terms, with `CNCCC(Oc1ccc(C(F)(F)F)cc1)c1ccccc1` (stereo not given) the entry was “inactive”.
Turning to `O=Nc1ccc(NO)cc1`, the Potency entry was “inactive”.
Regarding `CCOC(=O)c1ncn2c1CN(C)C(=O)c1cc(F)ccc1-2`, the Potency result is “inactive”.
As for `[O]=[Mo](=[O])=[O]`, the activity change, negative = cytotoxicity is -14.6% [at 18.9 µM].
